# Test results as given in PubChem BioAssay (Tox21).
# Unmarked numbers belong to inactive results. Records with an inconclusive call do not appear. Entries that show only a call come without a potency. Active and inactive are the calls of the source. Unless noted, calls come from the whole dose curve.
# How the values were obtained:
# [1] = Nuclear factor erythroid 2-related factor 2/antioxidant responsive element (Nrf2/ARE) small molecule agonists: luciferase reporter gene qHTS assay in human keratinocytes (AID 1919969); note: nearly all actives have a fitted effect of over 35% in size; note: potency is the fitted concentration of half-maximal effect
# [2] = target: Gonadotropin-releasing hormone receptor (Homo sapiens) (UniProt P30968); assay: Human gonadotropin-releasing hormone receptor (GnRHR) small molecule agonists, calcium flux assay in GnRHR-HEK293 cells (AID 1920063); note: nearly all actives have a fitted effect of over 35% in size
# Chain of Gonadotropin-releasing hormone receptor (Homo sapiens) (P30968 whole entry, looked up): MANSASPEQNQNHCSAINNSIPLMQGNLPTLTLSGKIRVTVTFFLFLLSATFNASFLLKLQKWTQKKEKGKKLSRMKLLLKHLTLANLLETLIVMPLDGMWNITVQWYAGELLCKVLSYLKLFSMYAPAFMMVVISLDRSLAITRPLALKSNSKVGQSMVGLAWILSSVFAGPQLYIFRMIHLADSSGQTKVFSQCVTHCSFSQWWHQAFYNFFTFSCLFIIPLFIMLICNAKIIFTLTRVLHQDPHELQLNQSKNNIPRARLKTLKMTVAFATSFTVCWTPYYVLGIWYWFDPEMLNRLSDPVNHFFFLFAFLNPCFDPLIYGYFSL
# Procedure, shortened: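 We seeded human GnRHR-expressing HEK293 cells for 18 hours, loaded them with calcium dye for an hour at 37 C, added test compounds, and recorded fluorescence intensity kinetically for three minutes.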
# [3] = target: KiSS-1 receptor (Homo sapiens) (UniProt Q969F8); assay: Human kisspeptin (KISS1R) small molecule agonists, calcium flux assay in KISS1R-HEK293 cells (AID 1920064; active = well fitted activation curve with a large enough effect in the repeat runs)
# Chain of KiSS-1 receptor (Homo sapiens) (Q969F8 whole entry, looked up): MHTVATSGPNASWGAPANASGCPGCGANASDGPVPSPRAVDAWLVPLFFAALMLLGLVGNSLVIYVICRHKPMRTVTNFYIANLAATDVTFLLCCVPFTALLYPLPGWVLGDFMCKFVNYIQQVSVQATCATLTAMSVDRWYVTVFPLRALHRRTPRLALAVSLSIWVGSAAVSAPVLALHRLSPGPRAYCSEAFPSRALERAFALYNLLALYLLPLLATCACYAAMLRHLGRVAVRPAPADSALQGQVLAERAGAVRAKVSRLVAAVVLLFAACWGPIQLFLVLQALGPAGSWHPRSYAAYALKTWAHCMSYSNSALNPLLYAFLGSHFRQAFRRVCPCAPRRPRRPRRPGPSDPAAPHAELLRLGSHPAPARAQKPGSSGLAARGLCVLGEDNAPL
# Procedure, shortened: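 Kinetic calcium assay, 1 s sampling over 3 min at Ex/Em 480/540, in HEK293 cells engineered with human KISS1R; compounds delivered in DMSO after 1 h dye loading.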
# [4] = G protein-coupled receptor (GPCR) small molecule agonists, calcium flux assay: HEK293 wild type cell line counter screen (AID 1920065)
# Procedure, shortened: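 Calcium-sensitive dye, loaded 1 h at 37 C into cells cultured 18 h, reports compound-evoked calcium release as fluorescence (Ex/Em 480/540), measured over 3 min. Agonist mode; 15-point titrations, triplicate.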
# [5] = p53 small molecule agonists, cell-based qHTS assay with human liver microsomes (AID 1963577);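 note: p53 response element beta-lactamase reporter cells with liver microsomes plus NADPH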
# Procedure, shortened: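 HLM-supplemented p53RE-bla reporter assay: 16 h compound exposure at 37 C, microsomes and NADPH each 0.5 mg/mL final, read by fluorescence intensity.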
# [6] = p53 small molecule agonists, cell-based qHTS assay with rat liver microsomes (AID 1963578)
# Procedure, shortened: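 Quantitative HTS of the Tox21 10K library: p53RE-bla cells, rat liver microsomes plus NADPH at 0.5 mg/mL final each, 16 h at 37 C, beta-lactamase fluorescence detection.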
# [7] = p53 small molecule agonists, cell-based qHTS assay with rat liver microsomes: qHTS cell viability counter screen (AID 1963580); note: nearly all actives have a fitted effect of over 45% in size
# Procedure, shortened: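 In HCT-116 cells carrying a p53 response element-bla reporter, compounds were metabolically activated in situ by rat liver microsomes with NADPH over 16 h. Cell ATP content then served as the cytotoxicity measure.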
# [8] = p53 small molecule agonists, cell-based qHTS assay: qHTS cell viability counter screen (AID 1963581); note: nearly all actives have a fitted effect of over 45% in size
# Procedure, shortened: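 Following 5 h attachment, HCT-116 p53RE-bla cells took up compound for 16 h at 37 C; the reporter was read with B/G FRET substrate (2 h RT), and viability then via CellTiter-Glo ATP luminescence.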
# [9] = p53 small molecule agonists, cell-based qHTS assay (AID 1963582; active = well fitted activation curve with a large enough effect in the signal ratio in the repeat runs, not every such curve was filed as active; the % refers to the signal ratio)
# Procedure, shortened: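 In this cell-based concentration-response screen, a p53 response element drives beta-lactamase; cells received DMSO-borne compounds after 5 h culture and were incubated a further 16 h before FRET substrate development.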
# [10] = target: 5-hydroxytryptamine receptor 2A (Homo sapiens) (UniProt P28223); assay: 5-hydroxytryptamine receptor 2A (HTR2A) small molecule agonists, cell-based qHTS assay (AID 1963587); note: nearly all actives have a fitted effect of over 30% in size
# Chain of 5-hydroxytryptamine receptor 2A (Homo sapiens) (P28223 whole entry, looked up): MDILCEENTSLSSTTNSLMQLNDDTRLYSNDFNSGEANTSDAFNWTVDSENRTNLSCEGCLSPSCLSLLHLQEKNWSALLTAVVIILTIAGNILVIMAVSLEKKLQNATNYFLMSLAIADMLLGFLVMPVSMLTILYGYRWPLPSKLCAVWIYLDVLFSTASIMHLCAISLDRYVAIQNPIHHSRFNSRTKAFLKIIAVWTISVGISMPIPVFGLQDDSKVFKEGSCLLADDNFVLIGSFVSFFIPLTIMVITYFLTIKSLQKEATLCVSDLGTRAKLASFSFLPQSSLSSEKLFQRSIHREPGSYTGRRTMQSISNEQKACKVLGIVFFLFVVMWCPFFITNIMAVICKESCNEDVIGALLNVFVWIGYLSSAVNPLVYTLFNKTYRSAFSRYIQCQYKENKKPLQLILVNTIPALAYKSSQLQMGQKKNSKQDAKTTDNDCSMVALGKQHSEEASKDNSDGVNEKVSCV
# Procedure, shortened: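 HTR2A-CHO cells, plated 18 h at 37 C/5% CO2, dye-loaded 1 h at 37 C; compounds in DMSO added by pin tool (agonist mode). Intracellular calcium flux read as kinetic fluorescence on FDSS over 2 min at 1 s intervals.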
# [11] = target: Muscarinic acetylcholine receptor M1 (Homo sapiens) (UniProt P11229); assay: Cholinergic receptor muscarinic 1 (CHRM1) small molecule agonists, cell-based qHTS assay (AID 1963589); note: nearly all actives have a fitted effect of over 35% in size
# Chain of Muscarinic acetylcholine receptor M1 (Homo sapiens) (P11229 whole entry, looked up): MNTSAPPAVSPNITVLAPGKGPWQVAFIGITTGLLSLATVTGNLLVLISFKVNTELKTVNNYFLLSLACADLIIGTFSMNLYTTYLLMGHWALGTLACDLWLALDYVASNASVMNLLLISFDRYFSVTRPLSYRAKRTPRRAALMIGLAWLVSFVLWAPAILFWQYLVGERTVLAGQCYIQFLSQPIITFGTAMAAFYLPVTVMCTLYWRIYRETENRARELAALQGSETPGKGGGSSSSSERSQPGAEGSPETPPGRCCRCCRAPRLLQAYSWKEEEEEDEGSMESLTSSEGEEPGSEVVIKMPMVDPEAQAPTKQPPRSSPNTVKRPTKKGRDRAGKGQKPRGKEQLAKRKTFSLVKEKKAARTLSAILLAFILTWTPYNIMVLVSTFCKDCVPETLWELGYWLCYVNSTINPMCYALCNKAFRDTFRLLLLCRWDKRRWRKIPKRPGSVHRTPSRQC
# Procedure, shortened: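 Measures agonist-induced intracellular calcium rise. Stable human CHRM1 CHO line, 1 h dye load at 37 C, compounds from DMSO, kinetic fluorescence read.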
# [12] = cAMP Responsive Elements (CRE) small molecule agonists, cell-based qHTS assay (AID 1963590)
# Procedure, shortened: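 A CRE-responsive beta-lactamase reporter in HEK 293T cells was used. Treatment ran 3 h at 37 C; detection used LiveBLAzer B/G FRET substrate for 2 h at room temperature.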
# [13] = cAMP Responsive Elements (CRE) small molecule antagonists, cell-based qHTS assay (AID 1963591; active = well fitted inhibition curve with a large enough effect in the signal ratio in the repeat runs, not every such curve was filed as active; the % refers to the signal ratio)
# Procedure, shortened: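 HEK293T cells carrying a CRE-driven beta-lactamase reporter receive compound and NKH477 (0.25 uM final) for 3 h. Fluorescence from LiveBLAzer B/G FRET substrate is read after 2 h at room temperature.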
# [14] = target: Beta-2 adrenergic receptor (Homo sapiens) (UniProt P07550); assay: Adrenergic beta2 receptor (ADRB2) small molecule antagonists, cell-based qHTS assay (AID 1963592); note: series mostly up to about 92 µM; nearly all actives have a fitted effect of over 50% in size
# Chain of Beta-2 adrenergic receptor (Homo sapiens) (P07550 whole entry, looked up): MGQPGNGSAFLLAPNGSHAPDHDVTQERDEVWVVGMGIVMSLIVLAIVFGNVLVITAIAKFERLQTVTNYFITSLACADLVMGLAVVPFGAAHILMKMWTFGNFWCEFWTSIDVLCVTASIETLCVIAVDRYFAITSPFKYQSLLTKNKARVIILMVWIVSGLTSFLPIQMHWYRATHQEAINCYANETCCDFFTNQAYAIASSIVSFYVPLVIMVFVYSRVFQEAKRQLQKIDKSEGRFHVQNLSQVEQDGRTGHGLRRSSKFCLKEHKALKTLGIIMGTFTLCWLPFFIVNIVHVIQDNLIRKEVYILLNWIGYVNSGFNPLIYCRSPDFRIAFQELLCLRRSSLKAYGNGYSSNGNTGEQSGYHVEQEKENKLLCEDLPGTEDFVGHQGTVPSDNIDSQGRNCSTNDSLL
# Procedure, shortened: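 Cells (CHO, stable ADRB2 overexpression) incubated 18-20hr at 37C; compounds added from DMSO; agonist mix (1nM isoproterenol, 100uM IBMX, 25uM Ro-20-1724) added; 0.5hr RT; d2-cAMP and anti-cAMP-cryptate added; 1hr RT; 665/615 nm read.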
# [15] = target: Beta-2 adrenergic receptor (Homo sapiens) (UniProt P07550); assay: Adrenergic beta2 receptor (ADRB2) small molecule agonists, cell-based qHTS assay (AID 1963593);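 note: CHO cells stably overexpressing human ADRB2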
# Procedure, shortened: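 CHO cells stably over-expressing ADRB2 were plated overnight at 37C, then dosed with compounds plus a stimulation mix containing 100uM IBMX and 25uM Ro-20-1724 for 0.5hr at room temperature. cAMP was measured by HTRF competition, 1hr.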
# [16] = target: D(2) dopamine receptor (Homo sapiens) (UniProt P14416); assay: Dopamine D2 receptor (DRD2) small molecule agonists, cell-based qHTS assay (AID 1963594); note: nearly all actives have a fitted effect of over 35% in size
# Chain of D(2) dopamine receptor (Homo sapiens) (P14416 whole entry, looked up): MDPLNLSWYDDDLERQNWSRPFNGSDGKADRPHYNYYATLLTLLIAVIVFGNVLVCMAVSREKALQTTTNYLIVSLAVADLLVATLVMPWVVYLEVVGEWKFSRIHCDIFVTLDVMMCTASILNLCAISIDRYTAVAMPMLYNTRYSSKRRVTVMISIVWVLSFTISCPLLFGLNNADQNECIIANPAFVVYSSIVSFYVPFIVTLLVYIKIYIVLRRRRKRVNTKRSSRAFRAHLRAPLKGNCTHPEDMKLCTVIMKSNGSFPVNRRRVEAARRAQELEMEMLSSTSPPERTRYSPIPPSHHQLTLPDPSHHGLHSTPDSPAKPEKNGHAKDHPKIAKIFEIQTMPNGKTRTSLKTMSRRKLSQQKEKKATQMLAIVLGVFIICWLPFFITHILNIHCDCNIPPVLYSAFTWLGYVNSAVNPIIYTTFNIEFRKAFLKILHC
# Procedure, shortened: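 HEK293 cells stably expressing DRD2 were cultured 24 h at 37 C, then given Ro20-1724 (0.1 mM final) and compounds for 10 min at room temperature. NKH477 (200nM) was then added for 30 min. cAMP was read by HTRF.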
# [17] = target: D(2) dopamine receptor (Homo sapiens) (UniProt P14416); assay: Dopamine D2 receptor (DRD2) small molecule antagonists, cell-based qHTS assay (AID 1963595; active = well fitted inhibition curve with a large enough effect in the signal ratio in the repeat runs, with a control signal flat; the % refers to the signal ratio; note: potency is the fitted concentration of half-maximal effect)
# Procedure, shortened: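 HEK293 cells stably expressing DRD2, preincubated with 0.1 mM Ro20-1724 and compounds 10 min, were stimulated with 200 nM NKH477 plus 12 nM quinpirole for 30 min at room temperature; cAMP measured by HTRF (665/620 nm).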
# [18] = p53 small molecule agonists, cell-based qHTS assay with human liver microsomes: qHTS cell viability counter screen (AID 1963579); note: nearly all actives have a fitted effect of over 45% in size
# Procedure, shortened: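 Viability of p53RE-bla cells is measured as CellTiter-Glo luminescence following a 16 h, 37 C incubation with compound, liver microsomes from human donors and NADPH.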
# [19] = target: Muscarinic acetylcholine receptor M1 (Homo sapiens) (UniProt P11229); assay: Cholinergic receptor muscarinic 1 (CHRM1) small molecule antagonists, cell-based qHTS assay (AID 1963588); note: nearly all actives have a fitted effect of over 40% in size
# Procedure, shortened: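 CHRM1-CHO calcium-flux assay, antagonist mode. Cells were seeded 18 h, dye-loaded 1 h at 37 C and given compound for 5 min at RT, then acetylcholine was added at 50nM. FDSS fluorescence was read 3 min; 15 concentrations, three runs.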
# [20] = target: 5-hydroxytryptamine receptor 2A (Homo sapiens) (UniProt P28223); assay: 5-hydroxytryptamine receptor 2A (HTR2A) small molecule antagonists, cell-based qHTS assay (AID 1963586); note: nearly all actives have a fitted effect of over 45% in size
# Procedure, shortened: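 Antagonist-mode intracellular calcium assay: DOI (4 nM) added after 5 min compound pre-incubation at room temperature to dye-loaded HTR2A-CHO cells. Fluorescence followed for 3 min, sampled every second.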
smiles,measurement,setting,value
OCCNCc1ccccc1,Potency,[1],68.6 µM (active)
same,Potency,[2],inactive
same,outcome,[3],inactive
same,outcome,[4],inactive
same,Potency,[5],inactive
same,Potency,[6],inactive
same,Potency,[7],inactive
same,Potency,[8],inactive
same,Potency,[9],inactive
same,Potency,[10],inactive
same,Potency,[11],inactive
same,Potency,[12],inactive
same,Potency,[13],inactive
same,Potency,[14],inactive
same,Potency,[15],inactive
same,Potency,[16],inactive
same,Potency,[17],inactive
COc1c(C)c2c(c(O)c1C/C=C(\C)CCC(=O)O)C(=O)OC2,Potency,[1],inactive
same,Potency,[2],inactive
same,outcome,[3],inactive
same,outcome,[4],inactive
same,Potency,[5],inactive
same,Potency,[6],inactive
same,Potency,[18],inactive
same,Potency,[7],inactive
same,Potency,[15],inactive
same,Potency,[16],inactive
same,Potency,[17],inactive
Cc1nc2n(c(=O)c1CCN1CCC(c3noc4cc(F)ccc34)CC1)CCCC2,Potency,[1],inactive
same,Potency,[2],inactive
same,outcome,[3],inactive
same,outcome,[4],inactive
same,Potency,[5],inactive
same,Potency,[18],inactive
same,Potency,[8],inactive
same,Potency,[9],inactive
same,Potency,[13],inactive
same,Potency,[16],inactive
O=c1cc(-c2ccccc2)oc2ccc3ccccc3c12,Potency,[1],0.486 µM (active)
same,Potency,[2],inactive
same,outcome,[3],inactive
same,outcome,[4],inactive
same,Potency,[5],inactive
same,Potency,[6],inactive
same,Potency,[18],inactive
same,Potency,[16],inactive
same,Potency,[17],inactive
CC(C)(C)c1cccc(O)c1,Potency,[1],61.1 µM (active)
same,Potency,[2],inactive
same,outcome,[3],inactive
same,outcome,[4],inactive
same,Potency,[5],inactive
same,Potency,[18],inactive
same,Potency,[7],inactive
same,Potency,[8],inactive
same,Potency,[9],inactive
same,Potency,[10],inactive
same,Potency,[19],inactive
same,Potency,[11],inactive
same,Potency,[12],inactive
same,Potency,[13],inactive
same,Potency,[14],inactive
same,Potency,[15],inactive
same,Potency,[17],inactive
NS(=O)(=O)c1cc2c(cc1Cl)NC(C(Cl)Cl)NS2(=O)=O (stereo not given),Potency,[1],inactive
same,Potency,[2],inactive
same,outcome,[3],inactive
same,outcome,[4],inactive
same,Potency,[5],inactive
same,Potency,[6],inactive
same,Potency,[7],inactive
same,Potency,[8],inactive
same,Potency,[9],inactive
same,Potency,[12],inactive
same,Potency,[13],inactive
same,Potency,[14],inactive
same,Potency,[16],inactive
same,Potency,[17],inactive
CN1CCC(=C2c3ccccc3C=Cc3ccccc32)CC1,Potency,[1],inactive
same,Potency,[2],inactive
same,outcome,[3],inactive
same,outcome,[4],inactive
same,Potency,[5],inactive
same,Potency,[6],inactive
same,Potency,[7],inactive
same,Potency,[9],inactive
same,Potency,[12],inactive
same,Potency,[13],inactive
same,Potency,[16],inactive
same,Potency,[17],13.3 µM (active)
N[C@@H](COP(=O)(O)O)C(=O)O,"activity, positive = activation",[1],0.218% [at 19 µM]
same,activity change,[2],"0.11% [at 11.8 µM, active compounds read high]"
same,activation,[3],0.255% [at 15.8 µM]
same,activation,[4],-0.0564% [at 11.8 µM]
same,activation,[5],-0.646% [at 13.5 µM]
same,"activity change, negative = cytotoxicity",[18],-1.17% [at 13.5 µM]
same,"activity change, negative = cytotoxicity",[7],4.54% [at 13.5 µM]
same,activation,[9],1.58% [at 13.5 µM]
same,"activity, negative = inhibition",[20],-2.49% [at 12.7 µM]
same,activation,[10],-9.17% [at 15.9 µM]
same,"activity, negative = inhibition",[19],5.54% [at 12.6 µM]
same,activation,[11],11.1% [at 15.8 µM]
same,activation,[12],-0.511% [at 19 µM]
same,"activity change, negative = inhibition",[13],-18.4% [at 18.9 µM]
same,"activity change, negative = inhibition",[17],-1.71% [at 18.9 µM]
